Assay results published in PubChem BioAssay AID588849 (Broad Institute, 2011).
Results with a measured potency or affinity are listed apart.

Biological target: CAAX prenyl protease 2 (Homo sapiens) (UniProt Q9Y256)
Assay: human Rce1 protease inhibitors, dose response, biochemical, yeast membranes, quenched-peptide fluorescence, cherry-pick (AID 588849)
Settings: yeast membrane fractions expressing human Rce1, quenched-peptide fluorescence, 4 h; series mostly up to 10 µM; activity change, negative = inhibition: at the top concentration; call rule not given here

Chain of CAAX prenyl protease 2 (Homo sapiens) (Q9Y256 whole entry, looked up): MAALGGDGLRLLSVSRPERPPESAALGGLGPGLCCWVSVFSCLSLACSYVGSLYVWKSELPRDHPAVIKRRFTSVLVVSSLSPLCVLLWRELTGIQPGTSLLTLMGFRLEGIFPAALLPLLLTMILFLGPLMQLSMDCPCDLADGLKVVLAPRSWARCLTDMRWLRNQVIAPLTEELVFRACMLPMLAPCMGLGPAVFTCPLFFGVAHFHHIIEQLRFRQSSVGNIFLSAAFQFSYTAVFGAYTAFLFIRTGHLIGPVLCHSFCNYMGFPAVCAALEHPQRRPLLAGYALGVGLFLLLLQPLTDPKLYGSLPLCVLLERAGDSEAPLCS

Activity change, negative = inhibition, inactive:
COc1ccc([N+](=O)[O-])cc1CSc1ccccn1 3.93%
CCN(Cc1ccccc1)c1ccc(/C=N/N=C(N)N)cc1 6.63%
CC(C)CNC(=O)Nc1ccc(F)c(Cl)c1 0.189%
Cc1cc(N/N=C/c2ccc(O)c(C)c2O)nc(-c2ccccc2O)n1 0.948%
OC1CCN(C(c2ccc3ncccc3c2)c2nnnn2C2CCCCC2)CC1 (stereo unspecified) 14.4%
CCC(=O)Nc1cccc(NC(=S)NC(=O)c2cccs2)c1 -15.7%
COc1ccc(CN2CCN(C(c3ccc(F)cc3)c3ccc(F)cc3)CC2)c(OC)c1OC -15.4%
CS(=O)(=O)c1ccc(C(=O)OCC(=O)N(CCc2ccccc2)Cc2ccccc2)cc1 0.478%
CC1CCc2c(sc(NC(=O)COC(=O)c3ccccc3NCc3ccco3)c2C#N)C1 (stereo unspecified) 51.9%
CN(C)CCNc1ncnc2oc(-c3ccccc3)c(-c3ccccc3)c12 -17.6%
CSC[C@H](NC(=O)COc1cc2c(c3oc(=O)cc(C)c13)CCC(C)(C)O2)C(=O)O 8.43%
Cc1ccc(S(=O)(=O)CC(=O)N2CCN(c3ccccc3F)CC2)cc1 10.6%
Cc1ccc(C(=O)c2c3ccc(C(F)(F)F)cc3nn2CCC(N)=O)cc1 5.68%
CCOC(=O)C1CCCN(C(=O)CCn2nnnc2CN2CCOCC2)C1 (stereo unspecified) -23%
CC(=O)c1c(C)[nH]c(C(=O)OCc2ccc(Br)cc2)c1C 6%
CSc1ccc(C(=O)C2CCCN(C(=O)c3cccnc3SC)C2)cc1 (stereo unspecified) -5.94%
COc1c2ccoc2nc2c(OC)cccc12 0.486%
CCOc1ccc(NC(=O)CCSc2ccc(C)cc2)cc1 -1.72%
O=C(C1=C[C@@H](C2CC2)C[C@@H](OCc2ccc(CO)cc2)O1)N1CCN(Cc2ccccc2)CC1 3.16%
O=C(COC(=O)c1ccccc1Cc1ccccc1)NC1CCS(=O)(=O)C1 (stereo unspecified) -12.4%
COC(=O)C1CCCN1S(=O)(=O)c1ccc2ccccc2c1 (stereo unspecified) -9.77%
